The results in this text go back to the supplement of paper PMC13380429.

Assay [1] relates to Vero E6 infected with SARS-CoV-2. Description: morphology score (similarity to uninfected cells); higher = more like uninfected cells. As to conditions: 24 h.
The test system is the same in assay [2]. Description: SARS-CoV-2 infection rate relative to infected DMSO; higher = more infection, active = 60 or less. Conditions: 24 h.

With `CN1CC[C@@H]2CN3CCc4cccc(c43)[C@@H]2C1` (10 µM), the morphology score in assay [1] was -0.0541. The SARS-CoV-2 infection rate in assay [2] was 108% (inactive).
For `C[C@@H]1CCCN1CCc1cc2cc(-c3ccc(C#N)cc3)ccc2o1` (10 µM) the same measures were 0.44 and 80.5% (inactive).
`O=C(CSc1nc2c(c(=O)n1-c1ccccc1)SCC2)Nc1ccc(-c2ccccc2)cn1` (10 µM): the morphology score in assay [1] amounted to 0.109. For the same compound, the SARS-CoV-2 infection rate in assay [2] was 112% (inactive).
For `CCCCOc1cc(C(=O)OCCN(CC)CC)ccc1N` [oxybuprocaine] (10 µM) the same measures were 0.0894 and 114% (inactive).
For `CCCCCCOC(=O)NC(=N)c1ccc(NCc2nc3cc(C(=O)N(CCC(=O)OCC)c4ccccn4)ccc3n2C)cc1` [dabigatran-etexilate] (10 µM) the same measures were 0.027 and 98.5% (inactive).
For `CCc1ccc(OCc2ccccc2C(=O)Nc2ccc3nc(C)cc(N)c3c2)cc1` (0.833333 µM) the same measures were 0.313 and 89% (inactive).
The compound `C[N@+]1(CC2CC2)CC[C@]23c4c5ccc(O)c4O[C@H]2C(=O)CC[C@@]3(O)[C@H]1C5` [methylnaltrexone] (10 µM) came in with a morphology score in assay [1] of -0.0178. Besides, in assay [2], the SARS-CoV-2 infection rate was 118% (inactive).
`Cc1cc(C)c(CNC(=O)c2cc(-c3ccc(CN4CCOCC4)cc3)cc3c2cnn3C2CCCC2)c(=O)[nH]1` (10 µM) yielded a morphology score in assay [1] of -0.13. For the same compound, in assay [2], the SARS-CoV-2 infection rate was 110% (inactive).
In turn, `CCOc1cc(C=O)ccc1O` [ethyl-vanillin] (10 µM) had a morphology score in assay [1] of 0.19. Also, in assay [2], the SARS-CoV-2 infection rate is 100% (inactive).
For `CCOC(=O)NNc1ccc(N(CC)CC(C)O)nn1` (stereo not drawn) [cadralazine] (10 µM) the same measures were 0.0865 and 108% (inactive).
Consider `COc1c2ccoc2cc2oc(=O)ccc12` [bergapten] (10 µM), for which the morphology score in assay [1] worked out at 0.0727. In addition, the SARS-CoV-2 infection rate in assay [2] was 108% (inactive).
For `O=S(=O)(N[C@H]1CC[C@@](c2cc(F)ccc2F)(S(=O)(=O)c2ccc(Cl)cc2)CC1)C(F)(F)F` (10 µM) the same measures were 0.0636 and 104% (inactive).
For `O=P1(N(CCCl)CCCl)NCCCO1` (stereo not drawn) [cyclophosphamide] (10 µM) the same measures were 0.0658 and 97.5% (inactive).
As to `C[C@H]1O[C@@H](O[C@H]2CC[C@@]3(C)[C@H](CC[C@@H]4[C@@H]3C[C@@H](O)[C@]3(C)[C@@H](C5=CC(=O)OC5)CC[C@]43O)C2)C[C@H](O)[C@@H]1O[C@H]1C[C@H](O)[C@H](O[C@H]2C[C@H](O)[C@H](O[C@@H]3O[C@H](CO)[C@@H](O)[C@H](O)[C@H]3O)[C@@H](C)O2)[C@@H](C)O1` [deslanoside] (0.833333 µM), the morphology score in assay [1] was -0.123. For the same compound, the SARS-CoV-2 infection rate in assay [2] is 114% (inactive).
For `COc1ccc(S(=O)(=O)Nc2cc(Cl)cc(Cl)c2OC)cc1N1CCNCC1` (10 µM) the same measures were 0.132 and 97.5% (inactive).
Take `CN(C)CCNc1nc2cc(O)ccc2c2c1C(=O)c1ccccc1-2` (10 µM): in assay [1], the morphology score was -0.234. Also, in assay [2], the SARS-CoV-2 infection rate was 106% (inactive).
Regarding `CO/N=C(\C(=O)N[C@@H]1C(=O)N2C(C(=O)O)=C(CSC(=O)c3ccco3)CS[C@H]12)c1csc(N)n1` (10 µM), in assay [1], the morphology score was 0.156. Besides, the SARS-CoV-2 infection rate in assay [2] was 104% (inactive).
On to `CC1(C)CC[C@]2(NC(=O)C(C)(F)F)CC[C@]3(C)[C@H](C(=O)C=C4[C@@]5(C)C=C(C#N)C(=O)C(C)(C)[C@@H]5CC[C@]43C)[C@@H]2C1` [Omaveloxolone (RTA-408)] (10 µM), for which the morphology score in assay [1] was -0.212. Further, the SARS-CoV-2 infection rate in assay [2] was 112% (inactive).
For `CCCCCOc1ccc(-c2ccc(-c3ccc(C(=O)N[C@H]4C[C@@H](O)[C@@H](O)NC(=O)[C@@H]5[C@@H](O)[C@@H](C)CN5C(=O)[C@H]([C@@H](C)O)NC(=O)[C@H]([C@H](O)[C@@H](O)c5ccc(O)cc5)NC(=O)[C@@H]5C[C@@H](O)CN5C(=O)[C@H]([C@@H](C)O)NC4=O)cc3)cc2)cc1` [anidulafungin] (10 µM) the same measures were -0.164 and 110% (inactive).
The matching figures for `COc1ccc(/C=C/CCCCOc2ccc(C(=O)c3cccc(C(=O)O)c3)cc2CCC(=O)O)cc1` (10 µM): 0.0773 and 95% (inactive).
For `O=C1c2c(O)cccc2C([C@@H]2O[C@H](CO)[C@@H](O)[C@H](O)[C@H]2O)c2cc(CO)cc(O)c21` (stereo partly drawn) [aloin] (10 µM) the same measures were -0.243 and 116% (inactive).
`CN(C)C(=S)SC(=S)N(C)C` [tetramethylthiuram-monosulfide] (10 µM) returned a morphology score in assay [1] of -0.225. Further, the SARS-CoV-2 infection rate in assay [2] is 116% (inactive).
Regarding `O=C(NCCNCC(O)COc1ccc(O)cc1)N1CCOCC1` (stereo not drawn) [xamoterol] (10 µM), the morphology score in assay [1] was 0.0295. Moreover, the SARS-CoV-2 infection rate in assay [2] was 110% (inactive).
For `COc1ccc2[nH]c(-c3ccccc3)c(CCNC(C)=O)c2c1` [2-phenylmelatonin] (10 µM) the same measures were 0.062 and 107% (inactive).
The matching figures for `CN1CCc2cc3c(cc2[C@H]1[C@@H]1OC(=O)c2c1ccc1c2OCO1)OCO3` [bicuculline-(+)] (10 µM): -0.0434 and 98% (inactive).
The matching figures for `CCCCCCCCOc1ccccc1C(=O)Nc1ccc(C(=O)OCC[N+](C)(CC)CC)cc1` [otilonium] (10 µM): 0.299 and 101% (inactive).
In turn, `CCCSc1ccc2[nH]c(NC(=O)OC)nc2c1` [albendazole] (0.833333 µM) showed a morphology score in assay [1] of 0.0557. The SARS-CoV-2 infection rate in assay [2] is 98% (inactive).
Compound `COc1ccc(Cl)c(Nc2nc3ccccc3nc2NS(=O)(=O)c2cccc(NC(=O)C(C)(C)N)c2)c1` [pilaralisib] (10 µM) came in with a morphology score in assay [1] of 0.0424. Moreover, the SARS-CoV-2 infection rate in assay [2] was 103% (inactive).
For `Clc1ccc(CSC(Cn2ccnc2)c2ccc(Cl)cc2Cl)cc1` (stereo not drawn) [sulconazole] (10 µM) the same measures were -0.0348 and 110% (inactive).
